Compound activity (PubChem BioAssay)
G9a inh: qHTS Assay for Inhibitors of Histone Lysine Methyltransferase G9a | Histone-lysine N-methyltransferase EHMT2 (Homo sapiens), Q96KQ7 | G9a H3K9 monomethylation, AlphaScreen, 2 h | Potency, µM (doses to about 102 µM), without a hit: top-dose activity, negative = inhibition, actives largely listed as inhibitors | 350,000 compounds, 8.8% hits | AID 504332, 2011; note: % is set by controls: 0 for no effect and ±100 for the full control effect; nearly all actives have a fitted effect of over 75% in size
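Enzyme 20 nM + cpd, 15 min RT; add b-H3K9 pep 500 nM / SAM 20 uM; 2 h RT; anti-H3K9me1 Ab 0.5 ug/mL + SA donor / anti-rabbit acceptor beads 20 ug/mL each, 10 min; AlphaScreen read.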
JMJD2A Tudor: qHTS Assay for Inhibitors of JMJD2A-Tudor Domain; 390,000 compounds, 4.4% hits; AID 504339, 2011; AlphaScreen JMJD2A-Tudor / H3K4me3 peptide binding; Lysine-specific demethylase 4A (Homo sapiens), O75164; Potency, µM (highest dose often 114 µM), for the others: at the highest dose activity change, negative = inhibition, most hits filed as inhibitors; note: % is set by controls: 0 for no effect and ±100 for the full control effect; nearly all actives have a fitted effect of over 50% in size
L3MBTL1 inh: qHTS Assay for the Inhibitors of L3MBTL1 | Potency, µM (titrated, usually from 57.1 µM), for the others: at the highest dose activity, negative = inhibition, hits mostly inhibitors | 230,000 compounds, 0.66% hits | AID 485360, 2010 | Lethal(3)malignant brain tumor-like protein 1 (Homo sapiens), Q9Y468 | AlphaScreen L3MBTL1–H3K9me1 peptide binding; note: % is set by controls: 0 for no effect and ±100 for the full control effect; nearly all actives have a fitted effect of over 60% in size
Target sequence (Q9Y468 whole entry, looked up): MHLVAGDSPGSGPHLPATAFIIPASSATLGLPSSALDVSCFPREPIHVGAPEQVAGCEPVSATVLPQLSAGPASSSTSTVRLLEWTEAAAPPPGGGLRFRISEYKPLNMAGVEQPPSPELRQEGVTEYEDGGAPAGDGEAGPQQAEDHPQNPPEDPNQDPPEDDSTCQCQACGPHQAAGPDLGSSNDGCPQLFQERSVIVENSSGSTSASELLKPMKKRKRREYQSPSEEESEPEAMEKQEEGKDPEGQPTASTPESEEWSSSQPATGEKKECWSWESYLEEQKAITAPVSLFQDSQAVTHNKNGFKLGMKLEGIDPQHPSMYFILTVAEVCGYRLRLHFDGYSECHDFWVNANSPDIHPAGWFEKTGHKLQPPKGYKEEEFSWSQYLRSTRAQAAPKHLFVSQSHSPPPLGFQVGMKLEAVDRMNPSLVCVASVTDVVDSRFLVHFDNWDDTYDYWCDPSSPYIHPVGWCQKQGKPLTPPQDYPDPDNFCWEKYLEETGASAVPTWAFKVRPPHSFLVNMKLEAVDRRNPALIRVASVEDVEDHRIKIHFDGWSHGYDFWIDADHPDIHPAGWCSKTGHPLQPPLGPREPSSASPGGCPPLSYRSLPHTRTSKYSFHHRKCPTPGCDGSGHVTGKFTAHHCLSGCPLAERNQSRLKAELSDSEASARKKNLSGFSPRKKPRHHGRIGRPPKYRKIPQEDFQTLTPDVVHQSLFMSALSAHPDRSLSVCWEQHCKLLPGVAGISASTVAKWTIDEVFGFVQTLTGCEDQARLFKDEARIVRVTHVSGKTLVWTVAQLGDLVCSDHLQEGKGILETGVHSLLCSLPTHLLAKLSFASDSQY
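L3MBTL1 (50 nM) pre-complexed 30 min with biotinylated H3(1-15)K9me1 peptide (75 nM), then compounds added for 30 min at room temperature; AlphaScreen streptavidin donor/nickel chelate acceptor beads (10 ug/mL final) read after 30 min dark incubation.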
BAZ2B inh: qHTS Assay for Inhibitors of BAZ2B | Bromodomain adjacent to zinc finger domain protein 2B (Homo sapiens), Q9UIF8 | AlphaScreen BAZ2B-H3K14Ac peptide displacement | Potency, µM (series often up to 114 µM), without a hit: at the top dose activity change, negative = inhibition, most hits filed as inhibitors | 360,000 compounds, 4.4% hits | AID 504333, 2011; note: % is set by controls: 0 for no effect and ±100 for the full control effect; nearly all actives have a fitted effect of over 60% in size
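Protein-peptide AlphaScreen: BAZ2B 50 nM, b-H3K14Ac 50 nM, 1x PBS pH 7.4 + 0.01% Tween-20. Preincubation 30 min RT; cpd 30 min RT (top 110 uM); beads 20 min RT, light-protected.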
HP1b binding inh: HTS for Inhibitors of HP1-beta Chromodomain Interactions with Methylated Histone Tails | Chromobox protein homolog 1 (Homo sapiens), P83916 | AlphaScreen HP1-beta / biotin-H3K9me3 peptide binding | Potency, µM (top dose mostly 114 µM), inactives show at the top dose activity change, negative = inhibition, hits mostly inhibitors | 390,000 compounds, 0.56% hits | AID 540317, 2011; note: nearly all actives have a fitted effect of over 70% in size
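Compound inhibition of the preformed complex between 50 nM HP1-beta and 50 nM biotinylated H3K9me3 peptide was read by AlphaScreen. Buffer was PBS pH 7.4 with 0.01% Tween-20. Incubations ran 30 min at room temperature, with 10 ug/mL donor/acceptor beads.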
Active calls of the source: *; ? = inconclusive; nt = no result shown; ! = not confirmed by another sample; [ ] = another dose, or the depositor's remark. Only some compounds are listed: those with a hit (about 11% of all), similar ones and a draw of the others. Calls come from the whole dose curve; as a rule, active = well fitted inhibition curve with a large enough effect; inconclusive = small, poorly fitted or top-dose-only effect; inactive = no such curve, though single readings can be large or run the other way. Potency is the fitted concentration of half-maximal effect.

SMILES	G9a inh	JMJD2A Tudor	L3MBTL1 inh	BAZ2B inh	HP1b binding inh
COCCNC(=S)N1CCC(c2nc(-c3ccc(N(C)C)cc3)no2)CC1	?	?	?	56.2µM*	-33.0%
COc1ccc(NC2c3ccccc3C(=O)N2Cc2ccco2)cc1OC (stereo unspecified)	?	?	-7.1%	?	-9.7%
S=C(Nc1ccccn1)c1ccccn1	?	5.01µM*	nt	10µM*	12.6µM*
COc1ccccc1OCC(=O)Nc1cccc(S(=O)(=O)NC2=NCCCCC2)c1	-33.7%	-13.8%	3.8%	3.4%	15.0%
O=c1c(-c2nc3ccccc3s2)cccn1Cc1ccc(Cl)cc1	90.4%	17.2%	9.1%	30.1%	58.1%
O=C(Nc1ccc(N2CCCCC2)cc1)c1ccc2ccccc2n1	28.2µM*	20µM*	nt	?	?
Cc1nn(-c2nnc(NC3CCCCC3)nn2)c(C)c1Br	22.4µM*	44.7µM*	?	14.1µM*	?
Cc1ccc(-c2[nH]c3c(c2-c2c(-n4cccc4)n(C)c(=O)[nH]c2=O)c(=O)[nH]c(=O)n3C)cc1	-6.2%[59 µM]	-17.9%	nt	-5.1%	36.6%
CCOc1ccc(NC(=O)CCc2c(C)nc3cc(-c4ccccc4OC)nn3c2C)cc1	6.4%[59 µM]	-3.7%	nt	-3.1%	27.0%
C/C(=C\c1ccc(C(=O)O)cc1)c1ccc2c(c1)C(C)(C)CCC2(C)C	15.8µM*!	-23.4%	-2.4%	6.5%	3.5%
CCN1CCOC(=O)C1CC(=O)Nc1cc(Cl)ccc1OC (stereo unspecified)	7.94µM*	-24.3%	nt	-10.8%	1.7%
COc1ccc(OC)c(NC(=O)CCn2cccc2)c1	?	-30.5%	-16.0%	50.1µM*	-16.1%
COc1ccc(OC)c(NC(=O)c2csnn2)c1	14.1µM*	?	nt	?	-11.7%
CCOc1c(OC(C)=O)ccc(/C=C2\N=C(SCC)SC2=O)c1[N+](=O)[O-]	nt	79.4µM*	-7.9%	44.7µM*	14.1µM*
CCN(CC)c1ccc(C=Nc2ccc(C)cc2C)c(O)c1	nt	-10.0%	9.8%	-14.8%	32.9%
CC(=O)Nc1ccc(NC(=O)c2ccccc2C)cc1	38.5%[12.7 µM]	-4.4%	nt	3.3%	-3.2%
CCn1c(SCC(=O)c2ccc(OC)cc2)nnc1C1CC1	15.2%[12.7 µM]	100µM*	1.4%	-0.2%	-2.8%
Cn1c(N)c(C(=O)CSc2nnc(NC3CCCCC3)s2)c(=O)n(C)c1=O	50.1µM*	3.7%	2.5%	1.3%	18.4%
c1ccc(CN2CCC(Nc3nc(-c4cccs4)nc4ccccc34)CC2)cc1	35.5µM*	?	?	?	3.1%
O=C1NC(=S)SC1=C1CCCC1	17.8µM*	?	nt	31.6µM*	1.1%
Cc1ccc(C)c(NCc2n[nH]c(=S)n2-c2ccccc2)c1	nt	?	6.4%	-2.4%	-4.7%
COc1ccc2nc3sc(C(=O)N4CCN(c5ccc(F)cc5)CC4)cc3cc2c1	-0.2%[59 µM]	2.7%	nt	-1.6%	23.2%
CC(=O)NC(Cc1ccc(F)cc1)C(=O)NC1CCN(C(=O)NCc2ccccc2)CC1 (stereo unspecified)	5.2%	-0.8%	nt	-12.8%	31.0%
FC(F)(F)c1cnc(COc2ccc(Cl)cc2Cl)c(Cl)c1	nt	82.3%	nt	101.0%	202.4%
O=C(COC(=O)c1ccc(Cl)c(S(=O)(=O)NCc2ccccc2)c1)NC1CC1	4.8%[59 µM]	-23.3%	-5.2%	-3.2%	15.7%
SMILES	G9a inh	JMJD2A Tudor	L3MBTL1 inh	BAZ2B inh	HP1b binding inh
N#Cc1ccc(OC(=O)c2cc(-c3ccc4c(c3)OCCO4)on2)cc1	-7.7%[59 µM]	-5.0%	nt	?	62.1%
Cc1ccc(N(CC(=O)NCc2ccc(F)cc2)C(=O)CCC(=O)Nc2ccccn2)cc1C	14.8%[59 µM]	79.4µM*	nt	3.1%	9.8%
Cc1cnc(NC(=O)c2cccc(S(=O)(=O)N3CC(C)OC(C)C3)c2)s1 (stereo unspecified)	-1.5%	-11.6%	-16.5%	nt	36.5%
COCCCNCCCCOc1c(Cl)cc(C)cc1Br	nt	2.51µM*	-4.2%	22.4µM*	?
NNc1ncnc2scc(-c3ccc(Cl)cc3)c12	1.8%	-35.6%	-1.1%	70.8µM*	-1.6%
CC(C)c1ccc(Nc2nnc(SC3CCOC3=O)s2)cc1 (stereo unspecified)	3.1%[59 µM]	3.1%	-8.0%	2.9%	40.0%
COc1cccc(Nc2nc(C)cc(C)c2C(N)=O)c1	20.3%	0.0%	6.1%	-0.7%	38.8%
CCCCCC(=O)Nc1cccc(C2=NOC3(C2)C[C@@H](C(N)=O)N(C(=O)c2ccc(Cl)cc2)C3)c1 (stereo partly specified)	?	-35.5%	nt	-24.3%	0.6%
O=C(COc1ccc(S(=O)(=O)NC2CCCCC2)cc1)Nc1ccc(C(F)(F)F)cc1	0.9%[59 µM]	-11.3%	nt	1.9%	32.3%
CN1C(=O)CC[C@@H]1c1cccnc1	-1.8%[21.5 µM]	nt	nt	nt	nt
Fc1ccc(-c2nnc(CSc3nnc4ccccn34)o2)cc1	-7.8%[59 µM]	-4.8%	5.0%	-2.1%	34.6%
CCOc1ccc(C2C(C(=O)c3ccco3)=C(O)C(=O)N2CCCn2ccnc2)cc1 (stereo unspecified)	?	44.7µM*	-1.2%	-2.5%	21.7%
COc1ccc(/C=c2\sc3nc(-c4ccccc4OC)nn3c2=O)c(OC)c1	-6.4%[12.7 µM]	89.1µM*	4.0%	-18.1%	3.1%
COc1ccc(O)c(C(=O)c2cnn(-c3ccccc3)c2)c1	4.47µM*	-31.7%	nt	-27.1%	-14.7%
O=C(Cn1cc(SCc2cccc(Cl)c2)c2ccccc21)N1CCOCC1	31.6µM*!	-11.4%	-2.8%	-22.1%	30.7%
O=c1c2ccccc2c(C=Nc2cccc(S(=O)(=O)NCc3ccco3)c2)c(O)n1-c1ccc(Cl)cn1	28.2µM*	-13.8%[57.1 µM]	5.9%	26.8%	-10.6%
CCOc1ccc(N/C(C)=C\C(=O)c2ccc3c(c2)OCCO3)cc1	nt	?	-5.4%	25.1µM*	-21.5%
Cc1ccc(N2C(=O)C(F)(F)C2c2ccccc2)cc1 (stereo unspecified)	65.7%	42.9%	nt	124.9%	88.1%
